# Test results as given in the supplement of paper PMC8728848.
# Shown is part of a subset that was picked to be rich in the strongest signals.
# B1: RSVL (Crotalus atrox), P21963 (protein)
# chain: NNCPLDWLPMNGLCYKIFNQLKTWEDAEMFCRKYKPGCHLASFHRYGESLEIAEYISDYHKGQENVWIGLRDKKKDFSWEWTDRSCTDYLTWDKNQPDHYQNKEFCVELVSLTGYRLWNDQVCESKDAFLCQCKF
# How the values were obtained:
# Assay in all cases: glycan array binding signal (z-score within array); higher = stronger binding
# Settings in all cases: glycan notation: IUPAC condensed, linker removed
# [1] = target: Fuc(a1-2)GlcNAc
# How it was run: (§1)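 Negative Z-scores can be read as non-binding. The Z-score is calculated within each array and then averaged across arrays of one protein sequence at different concentrations or buffers and across linkers. Arrays, 3228 in all, were curated from the Consortium for Functional Glycomics database and kept only where the protein sequence was available.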
# [2] = target: Fuc(a1-2)[GalNAc(a1-3)]Gal(b1-4)Glc
# How it was run: as §1
# [3] = target: Gal(a1-3)[Gal(a1-4)]Gal(b1-4)GlcNAc
# How it was run: as §1
# [4] = target: Gal(b1-3)[Neu5Ac(b2-6)]GalNAc
# How it was run: as §1
# [5] = target: Gal(b1-4)GlcNAc
# How it was run: as §1
# [6] = target: Gal(b1-4)GlcNAc(b1-2)Man(a1-3)[Gal(b1-4)GlcNAc(b1-2)Man(a1-6)]Man(b1-4)GlcNAc(b1-4)GlcNAc
# How it was run: as §1
# [7] = target: Gal(b1-4)GlcNAc(b1-3)Gal(b1-4)GlcNAc(b1-3)Gal(b1-4)GlcNAc
# How it was run: as §1
# [8] = target: Gal(b1-4)GlcNAc(b1-3)GalNAc
# How it was run: as §1
# [9] = target: Gal(b1-4)GlcNAc(b1-3)[Gal(b1-4)GlcNAc(b1-6)]GalNAc
# How it was run: as §1
# [10] = target: Gal(b1-4)GlcNAc(b1-6)[Gal(b1-3)]GalNAc
# How it was run: as §1
# [11] = target: GalNAc(a1-3)GalNAc
# How it was run: as §1
# [12] = target: GalNAc(b1-3)Gal(a1-4)Gal(b1-4)GlcNAc
# How it was run: as §1
# [13] = target: Glc(b1-6)Glc
# How it was run: as §1
# [14] = target: GlcNAc(b1-3)Gal(b1-4)GlcNAc
# How it was run: as §1
# [15] = target: GlcNAc(b1-4)GlcNAc(b1-4)GlcNAc(b1-4)GlcNAc(b1-4)GlcNAc(b1-4)GlcNAc
# How it was run: as §1
# [16] = target: GlcNAc(b1-6)GalNAc
# How it was run: as §1
# [17] = target: Man(a1-2)Man(a1-2)Man(a1-3)Man
# How it was run: as §1
# [18] = target: Neu5Ac(a2-3)Gal(b1-4)GlcNAc(b1-3)Gal(b1-4)GlcNAc
# How it was run: as §1
# [19] = target: Neu5Ac(a2-3)Gal(b1-4)[Fuc(a1-3)]GlcNAc6S
# How it was run: as §1
# [20] = target: Neu5Ac(a2-3)GalNAc
# How it was run: as §1
# [21] = target: Neu5Ac(a2-3)GalNAc(b1-4)GlcNAc
# How it was run: as §1
# [22] = target: Neu5Ac(a2-8)Neu5Ac(a2-8)Neu5Ac(a2-3)[GalNAc(b1-4)]Gal(b1-4)Glc
# How it was run: as §1
# [23] = target: Neu5Gc(a2-3)Gal(b1-4)Glc
# How it was run: as §1
# [24] = target: Neu5Gc(a2-6)GalNAc
# How it was run: as §1
binder,measurement,setting,value
B1,glycan array binding signal (z-score),[1],-0.364
same,glycan array binding signal (z-score),[2],1.84
same,glycan array binding signal (z-score),[3],5.83
same,glycan array binding signal (z-score),[4],0.952
same,glycan array binding signal (z-score),[5],0.686
same,glycan array binding signal (z-score),[6],1.49
same,glycan array binding signal (z-score),[7],-0.23
same,glycan array binding signal (z-score),[8],-0.171
same,glycan array binding signal (z-score),[9],5.41
same,glycan array binding signal (z-score),[10],5.05
same,glycan array binding signal (z-score),[11],4.76
same,glycan array binding signal (z-score),[12],0.559
same,glycan array binding signal (z-score),[13],-0.364
same,glycan array binding signal (z-score),[14],-0.369
same,glycan array binding signal (z-score),[15],-0.369
same,glycan array binding signal (z-score),[16],1.02
same,glycan array binding signal (z-score),[17],-0.367
same,glycan array binding signal (z-score),[18],-0.365
same,glycan array binding signal (z-score),[19],-0.345
same,glycan array binding signal (z-score),[20],-0.367
same,glycan array binding signal (z-score),[21],-0.342
same,glycan array binding signal (z-score),[22],-0.362
same,glycan array binding signal (z-score),[23],-0.365
same,glycan array binding signal (z-score),[24],-0.366
